These results are taken from PubChem BioAssay.

The structures appear in SMILES notation. Calls of active or inactive are those of the source. How the calls were made is not given here.

Sequence of Pantothenate synthetase (Mycobacterium tuberculosis (strain ATCC 25618 / H37Rv)) (P9WIL5 whole entry, looked up): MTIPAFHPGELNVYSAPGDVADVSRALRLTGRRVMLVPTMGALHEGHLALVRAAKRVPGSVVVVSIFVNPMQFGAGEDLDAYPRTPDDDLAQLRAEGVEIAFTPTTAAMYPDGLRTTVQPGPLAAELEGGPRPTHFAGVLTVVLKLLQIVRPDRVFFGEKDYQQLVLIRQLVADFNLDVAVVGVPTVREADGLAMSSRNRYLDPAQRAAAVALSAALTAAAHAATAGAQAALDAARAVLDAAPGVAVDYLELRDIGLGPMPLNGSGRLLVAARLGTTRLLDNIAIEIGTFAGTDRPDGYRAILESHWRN

The assay has as its target Pantothenate synthetase (Mycobacterium tuberculosis (strain ATCC 25618 / H37Rv)) (UniProt P9WIL5). Put plainly: Recombinant Mtb pantothenate synthetase (PanC) inhibitors, coupled enzyme, confirmatory (AID 375).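 Further: 0% = full reaction with vehicle and 100% = no enzyme background.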 The note with it: coupled enzyme assay; at 10 µM, hits give high values.
The term inhibition denotes the percentage by which the read-out fell short of the control. As for `CN(C)CCCN1C(=O)c2oc3ccccc3c(=O)c2C1c1cccs1` (stereo not given), the inhibition was 0% (inactive).

As to `Cc1cc(NC(=O)C2CCCC2)nc2c1c(=O)oc1ccccc12`, the inhibition was 12% (inactive).

As to `Cc1ccc(C)c(C(=O)CC2(O)C(=O)N(C)c3ccccc32)c1` (stereo not given), the inhibition was 0% (inactive).

Regarding `CCn1c(SCC(=O)c2ccc(C)cc2)nnc1-c1ccoc1C`, the inhibition is 2% (inactive).

For `Cn1nc(-c2ccc(C(=O)NCC3CCCO3)cc2)c2ccccc2c1=O` (stereo not given), the inhibition is 4% (inactive).

Regarding `Cc1cc(Nc2ccccc2N2CCOCC2)n2ncnc2n1`, the inhibition was 0% (inactive).

For the compound `CC1CNCCN1S(=O)(=O)c1cccc2cnccc12` (stereo not given), the inhibition was 5% (inactive).

`CC(C)(C)n1nnnc1C(c1cccs1)N1CCN(Cc2ccccc2)CC1` (stereo not given): the inhibition is 12% (inactive).

With `CC(C)Sc1nc2c(c(=O)n1-c1ccc(F)cc1)SCC2`, the inhibition is 1% (inactive).

With `COC(=O)CNC(=O)COC(=O)c1cc(Cl)cc(Cl)c1N`, the inhibition is 0% (inactive).

`CCOC(=O)Cn1c(=N)n(CCOc2cccc(C)c2)c2ccccc21`: the inhibition was 0% (inactive).

For `COc1cc([C@@H]2[C@H]3CN(C)CC=C3C(C#N)=C(N)C2(C#N)C#N)cc2c1OCO2`, the inhibition was 0% (inactive).

With `Cc1ccc(-c2cn3cccnc3n2)cc1NC(=O)c1ccc(Br)o1`, the inhibition is 0% (inactive).

As to `CC1CCN(C(=S)c2ccccc2O)CC1`, the inhibition was 0% (inactive).

Take `Clc1cccc(-c2nn3c(Cn4cnc5ccccc54)nnc3s2)c1`: the inhibition is 0% (inactive).

With `Nc1nnc(-c2cn(-c3ccccc3)nc2-c2ccccc2)o1`, the inhibition is 0% (inactive).

For the compound `CCOC(=O)N1CCN(C(=O)COc2ccc(S(=O)(=O)NC3CCCCC3)cc2C)CC1`, the inhibition is 2% (inactive).

Consider `Cc1cccc2cc(CN(CCCO)C(=O)Nc3ccc(Cl)cc3)c(=O)[nH]c12`, for which the inhibition is 5% (inactive).

For `CCCCC(NS(=O)(=O)c1ccc(OC)cc1)C(=O)O` (stereo not given), the inhibition is 0% (inactive).

Consider `CCOC(=O)C1=C(N)OC2=C(C(=O)CC(C)(C)C2)C1c1ccco1` (stereo not given), for which the inhibition was 5% (inactive).

As to `COc1ccc(-n2c(COc3ccccc3)nnc2SCc2ccc(C#N)cc2)cc1`, the inhibition was 0% (inactive).

Consider `Cc1cccc(N2CN=c3s/c(=C\c4ccncc4)c(=O)n3C2)c1`, for which the inhibition was 6% (inactive).

With `COc1ccccc1N1CCN(C(CNS(=O)(=O)c2cc(F)ccc2F)c2cccnc2)CC1` (stereo not given), the inhibition is 0% (inactive).

Consider `COc1ccc(CCNc2oc(COc3ccc(F)cc3)nc2C#N)cc1`, for which the inhibition was 0% (inactive).

Take `COc1ccc(OC)c(C(=O)CSc2nnc(-c3ccc(OC)c(OC)c3)o2)c1`: the inhibition was 11% (inactive).

Turning to `Cn1c(=O)c2c(nc(NCCNC(=O)c3ccco3)n2Cc2ccccc2Cl)n(C)c1=O`, the inhibition was 0% (inactive).

As to `Cc1ccc(C)c(N2CCN(CCCNC(=O)Cn3cc4c(n3)CCC(C)C4)CC2)c1` (stereo not given), the inhibition is 8% (inactive).

With `O=C(CCSc1ccccc1)Nc1ccc(S(=O)(=O)N2CCOCC2)cc1`, the inhibition is 7% (inactive).

Turning to `Cc1cc(NC(=O)CCC(=O)N(CC2CCCO2)C(C(=O)NC2CCCC2)c2ccccc2C)no1` (stereo not given), the inhibition was 0% (inactive).

`CCOC(=O)N1CCC(NC(=O)CCc2c(C)nc3c(c(C)nn3C(C)(C)C)c2C)CC1`: the inhibition was 7% (inactive).

Consider `Cc1nc(N2CCc3ccccc32)[nH]c(=O)c1CCC(C)C`, for which the inhibition was 0% (inactive).

On to `Cc1cccc(-c2nc(CN3CCCC(C(=O)NC4CCCC4)C3)c(C)o2)c1` (stereo not given), for which the inhibition was 0% (inactive).

Take `Cc1cccc(-n2ncc(C#N)c2N)c1`: the inhibition is 1% (inactive).

For `CC(=O)NCc1cccc(CNC(C)=O)n1`, the inhibition is 11% (inactive).

Consider `Cc1c(Br)c(C(F)(F)F)nn1CC(=O)NCCN1CCOCC1`, for which the inhibition is 0% (inactive).

In the case of `CCCC1O[C@@H]2C[C@H]3[C@@H]4CCC5=CC(=O)C=C[C@]5(C)[C@H]4[C@@H](O)C[C@]3(C)[C@]2(C(=O)CO)O1` (stereo not given in full), the inhibition is 4% (inactive).

On to `COc1cc(S(=O)(=O)NC2CCCCC2C)ccc1Cl` (stereo not given), for which the inhibition was 0% (inactive).

As to `Cc1nc2c(c(=O)n1CC1CCCO1)c1nc3ccccc3nc1n2CC(C)C` (stereo not given), the inhibition is 0% (inactive).

Consider `CCOc1nc(SCCOc2ccccc2)nc(N(C)C)n1`, for which the inhibition is 4% (inactive).

Turning to `CS(=O)(=O)N(Cc1ccccc1)c1ccc(C(=O)N2CCOCC2)cc1`, the inhibition is 0% (inactive).
